# From the supplement of paper PMC8728848
# About 410 targets per protein were measured; listed, in parts, are those with the strongest signals and a random draw of the rest.
# B1: ASA (Allium sativum) (protein)
# chain: KAHEKERMGRNTPSAKLMSIAAVAAILTILASTCMARNLLTNGEGLYAGQSLNVEPYHFIMQEDCNLVLYDHSTAVWATNTDIPGKKECRAVLQSDGNFVVYDADGRPLWASHSVRGNGNYVLVLQEDGNVVIYGSDIWSTGTYVKAARGPVVVAMNGTVDGGSLIRPVIVNKNHVPVIRKVGTLSRNILRNDEGLYAGQSLDVEPYHFIMHEDCNLVLYDHSTAVWASNTDIPGKKGCKAVLQSDGNFVVYDAEGRSLWASHSVRGNGNYVLVLQEDGNVVIYGSDIWSTDTYRKSARGPVIRKVGTLAGAA
# Tests used:
# Assay in all cases: glycan array binding signal (z-score within array); higher = stronger binding
# Settings in all cases: glycan notation: IUPAC condensed, linker removed
# [1] = biological target: Fuc(a1-2)Gal
# Method in brief: (§1)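 The binding signal is a Z-score computed within each array. Data were drawn from 3228 arrays in the Consortium for Functional Glycomics database, restricted to those with a known protein sequence. Scores were averaged over arrays of the same protein sequence at different concentrations or buffers, and over linkers, and negative values can be taken as non-binding.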
# [2] = biological target: Fuc(a1-2)Gal(b1-4)[Fuc(a1-3)]GalNAc(b1-3)Gal(b1-4)[Fuc(a1-3)]GlcNAc(b1-3)Gal(b1-4)[Fuc(a1-3)]GalNAc
# Method in brief: as §1
# [3] = biological target: Fuc(a1-3)[Gal(b1-4)]GlcNAc(b1-4)Gal(b1-4)[Fuc(a1-3)]GlcNAc(b1-4)Gal(b1-4)[Fuc(a1-3)]GlcNAc
# Method in brief: as §1
# [4] = biological target: Gal(b1-3)GalNAc
# Method in brief: as §1
# [5] = biological target: Gal(b1-3)GalNAc(b1-3)Gal(b1-4)GlcNAc
# Method in brief: as §1
# [6] = biological target: Gal(b1-3)[GlcNAc(b1-6)]GalNAc
# Method in brief: as §1
# [7] = biological target: Gal(b1-4)GlcNAc(b1-3)GalNAc
# Method in brief: as §1
# [8] = biological target: Gal4S6S(b1-4)GlcNAc
# Method in brief: as §1
# [9] = biological target: GalNAc(b1-4)GlcNAc
# Method in brief: as §1
# [10] = biological target: Glc(a1-6)Glc(a1-6)Glc
# Method in brief: as §1
# [11] = biological target: Man(a1-2)Man(a1-2)Man(a1-3)Man
# Method in brief: as §1
# [12] = biological target: Man(a1-2)Man(a1-3)[Man(a1-2)Man(a1-6)]Man
# Method in brief: as §1
# [13] = biological target: Man(a1-2)Man(a1-3)[Man(a1-3)[Man(a1-6)]Man(a1-6)]Man(b1-4)GlcNAc(b1-4)GlcNAc
# Method in brief: as §1
# [14] = biological target: Man(a1-3)[Man(a1-6)]Man(a1-6)[Man(a1-3)]Man(b1-4)GlcNAc(b1-4)GlcNAc
# Method in brief: as §1
# [15] = biological target: Man(a1-3)[Man(a1-6)]Man(b1-4)GlcNAc(b1-4)GlcNAc
# Method in brief: as §1
# [16] = biological target: Neu5Ac(a2-3)Gal(b1-3)GalNAc(b1-3)Gal(a1-4)Gal(b1-4)Glc
# Method in brief: as §1
# [17] = biological target: Neu5Ac(a2-3)[GalNAc(b1-4)]Gal(b1-4)GlcNAc
# Method in brief: as §1
# [18] = biological target: Neu5Gc(a2-3)Gal(b1-4)Glc
# Method in brief: as §1
binder,measurement,setting,value
B1,glycan array binding signal (z-score),[1],-0.156
same,glycan array binding signal (z-score),[2],-0.081
same,glycan array binding signal (z-score),[3],-0.229
same,glycan array binding signal (z-score),[4],-0.222
same,glycan array binding signal (z-score),[5],-0.231
same,glycan array binding signal (z-score),[6],-0.211
same,glycan array binding signal (z-score),[7],-0.23
same,glycan array binding signal (z-score),[8],-0.222
same,glycan array binding signal (z-score),[9],-0.151
same,glycan array binding signal (z-score),[10],-0.228
same,glycan array binding signal (z-score),[11],6.7
same,glycan array binding signal (z-score),[12],2.2
same,glycan array binding signal (z-score),[13],6.08
same,glycan array binding signal (z-score),[14],5.45
same,glycan array binding signal (z-score),[15],6.64
same,glycan array binding signal (z-score),[16],-0.228
same,glycan array binding signal (z-score),[17],-0.172
same,glycan array binding signal (z-score),[18],-0.208
